According to ChEMBL document CHEMBL4513216, “Probing the Open Global Health Chemical Diversity Library for Multistage-Active Starting Points for Next-Generation Antimalarials” (ACS Infect Dis, 2020):
About 8,600 (12%) of roughly 69,000 compounds showed an effect of 50% or more. Shown is part of a subset that was picked to be rich in strong results.

test system: Plasmodium berghei; experiment: Screen against P. berghei liver stage (PbLuc), transformed with Luciferase, at 10uM; format: functional, HepG2; conditions: tested at 10 uM

| SMILES | INHIBITION |
| --- | --- |
| CNC(=O)CCC(=O)N1CCOC(c2ccc3cc(OC)ccc3c2)C1 (centres undefined) | 78.15% |
| COc1ccc2nnc(CCC(=O)Nc3nc4c(s3)CCCC4)n2n1 | -2.09% |
| Oc1cc(CN2CCCCC2c2cccnc2)nc2c(F)cccc12 (centres undefined) | 54.4% |
| Cc1ccc(S(=O)(=O)NC(=O)COc2cccc(C(N)=O)c2)s1 | 11.2% |
| CC(=O)N1CCCCC[C@@H]2[C@@H]1[C@H](c1cccc(F)c1)CN2C(C)=O | 20.1% |
| COCCN1C[C@@H]2CN(Cc3ccoc3)CCC[C@]2(C(=O)O)C1 | -9.02% |
| CC(C)N1CCCC1c1csc(N)n1 (centres undefined) | 16.8% |
| Cc1cccc(C(=O)N2CCSCC2)c1NC(=O)c1ccsc1 | 1.56% |
| CCn1nc(C)c(CN(C)S(=O)(=O)c2cnn(C)c2)c1C | 6.83% |
| CNC(=O)CC1c2cccnc2C(=O)N1Cc1ccccc1 (centres undefined) | 19.2% |
| Cc1c(C(=O)N2CCCN(S(C)(=O)=O)CC2)cnn1C | -4.96% |
| O=C(CCN1CCCO1)NC1CCCN(CC2CCCCC2)C1 (centres undefined) | 50.5% |
| CC(=O)c1cccc(NC(=O)COc2c(C)n(C)ccc2=O)c1 | -19% |
| CCCSCC(=O)N1CCCC(c2nccn2Cc2ccncc2)C1 (centres undefined) | 25% |
| CNc1ccc(C)cc1C(=O)N1CCCC2(CCNC2)C1 (centres undefined) | 33.7% |
| CN(C)C(=O)CN1CCC2(CCCN(Cc3ccoc3)C2)C1=O (centres undefined) | 53.9% |
| O=C(c1cscn1)N1CCCC2(CCN2Cc2cccc(F)c2)C1 (centres undefined) | 64.7% |
| CCc1nc2n(n1)CC(NCC(=O)Nc1cc(C(C)(C)C)no1)CC2 (centres undefined) | -13.5% |
| CC(CCc1ncnn1Cc1cccc(Cl)c1)N1CCCC1 (centres undefined) | 49.3% |
| c1ncn(CC2CCCN(Cc3nc(-c4ccoc4)no3)C2)n1 (centres undefined) | -34% |
| c1csc(CN2CCC3(CC2)CCN(CC2CCOCC2)C3)n1 | -8.85% |
| COCCN1CCN(C(=O)NC2CC2)Cc2ccc(C)nc21 | 60.1% |

| SMILES | INHIBITION |
| --- | --- |
| CCc1nnc2n1CCN(C(=O)c1cc3ccccc3[nH]1)C2 | 18.2% |
| N#Cc1ccc(OC2CCN(C(=O)c3ccc4c(c3)OCO4)CC2)nc1 | 40.9% |
| Cc1cc(C)n(-c2ccc(C(=O)NCC(c3cccs3)N(C)C)cc2)n1 (centres undefined) | 30% |
| Cc1cc(C(=O)N[C@H](C)c2onc(-c3cccnc3)c2C(=O)O)c(C)o1 | -30.7% |
| Cc1ncc2c(n1)CN(Cc1nc(-c3cccs3)no1)CC2 | 28.8% |
| Cc1noc(C)c1Cc1nc(C2CC2)no1 | 14.6% |
| O=C(c1cc2cccc(F)c2[nH]1)N1C[C@@H](O)[C@H](N2CCOCC2)C1 | -9.08% |
| O=C(N1CCCC1)N1CCN(CC2CC2)c2ncccc2C1 | 20.5% |
| NCC1Cc2cccc(-c3nccc(N4CCC(O)CC4)n3)c2O1 (centres undefined) | 92.1% |
| CC(=O)N1CCN(Cc2coc(-c3cccc(F)c3)n2)CC1 | -14.7% |
| CCc1ccc(NC(=O)N2C[C@@H]3C[C@H](C(=O)N4CCCC4)[C@H](C2)O3)cc1 | 45.4% |
| CCCn1ncc(-c2ccnc(NC3CCCc4ccccc43)n2)c1C (centres undefined) | 77.2% |
| Cc1nnc(SC2CCN(c3sccc3C#N)C2=O)s1 (centres undefined) | 16.8% |
| Cc1cc(CN2CCOC(C)(C(=O)N3CCOCC3)C2)no1 (centres undefined) | 0.301% |
| Cc1cc(C(=O)N2CCc3nnc(N)cc3C2)c(C)n1-c1ccccc1 | 89.3% |
| COC1COC2(CCN(CC3CCOCC3)CC2)C1 (centres undefined) | 14% |
| Cc1occc1C(=O)N1CCC2(CC1)CC(OCc1ccccn1)CO2 (centres undefined) | 31.1% |
| O=C(CCn1cccn1)N1CCC(c2nnc(-c3ccccn3)o2)CC1 | 44.9% |
| Cc1cn2c(n1)CCC(NC(=O)c1csc(C(C)C)n1)C2 (centres undefined) | 19.5% |
| Cc1nn(C)c(C)c1CCC(=O)N(C)Cc1ccc2nsnc2c1 | -18.3% |
| Cc1nc(CN(C)C2CCN(CCc3cccs3)C2)no1 (centres undefined) | 39.2% |
| CCCN(C)CC1CCN(c2ccc(Br)c(C)n2)C1 (centres undefined) | 74.8% |

| SMILES | INHIBITION |
| --- | --- |
| COCCCN1CCCN(C(C)C(=O)Nc2cccc(I)c2)CC1 (centres undefined) | 85.1% |
| CN(C)CCN1CCC2(CCN(C(=O)c3cccnc3)CC2)C1=O | -23.3% |
| CC(=O)c1cccc(CN2CCCC23CCN(c2ccccn2)CC3)c1 | 19.8% |
| CC(CN1CCOC1=O)NC(=O)c1ccccc1Oc1ccccc1 (centres undefined) | 18.4% |
| O=C(NCC(O)c1ccc(F)cc1F)c1cccnc1O (centres undefined) | 38.3% |
| COC(=O)CCC(=O)N1CCC2(CN(Cc3ccc(Cl)cc3)C2)C1 | -26.1% |
| Cc1nc(C2CCNCC2)cc(N(C)Cc2cc3cc(F)ccc3[nH]2)n1 | 33.5% |
| Cn1nc(-c2ccccc2)c(Br)c1C(=O)O | 36.9% |
| CN(C)CCN1C[C@@H]2CN(C(=O)C3CCOC3)C[C@@H]2C1=O (some centres undefined) | 12.7% |
| Cc1nc(N2CCCC2)nc2c1CN(C(C)C)CC2 | -10.4% |
| CN(C)c1nc2c(c(N3CCC4(CCCNC4=O)C3)n1)CCCC2 (centres undefined) | 42.2% |
| CN(C)C(=O)n1c(C(=O)NC(C)(C)CO)cc2c1c1ccccc1n2C | -24.9% |
| c1ncn(CC2CN(Cc3ccc4c(c3)OCCO4)CCO2)n1 (centres undefined) | 17.4% |
| Cc1n[nH]c2c1C(c1ccsc1)SCC(=O)N2 (centres undefined) | 19.7% |
| NCc1cnn(-c2ccccc2C(=O)NCc2ccccn2)c1 | 53.2% |
| CN(CCc1cn[nH]c1)C(=O)C(c1ccc(F)cc1)N(C)C (centres undefined) | 43.7% |
| CC(C#N)CSc1ccccc1NCC(=O)NCc1ccccc1 (centres undefined) | 14.2% |
| CNC(=O)N1CCc2cc(C(=O)NCC3CC3)c(NC(C)C)nc2CC1 | -114% |
| O=C(CC1C=CCC1)N1CCc2ncnc(NCc3ccon3)c2CC1 (centres undefined) | 34.5% |
| COc1ccc(NC(=O)C(C)n2cncn2)cn1 (centres undefined) | -33.9% |
| c1cncc(CN2CCc3c(nnn3CC3CC3)C2COCC2CC2)c1 (centres undefined) | 27.4% |
| O=C(Cc1ccsc1)N1C[C@@H]2COC[C@]2(COc2cccnc2)C1 | 39.4% |

| SMILES | INHIBITION |
| --- | --- |
| CN(C)CCNC(=O)[C@H]1C[C@H]2CN(C(=O)NCc3ccccc3)C[C@@H]1O2 | -0.27% |
| CNC(=O)NC(=O)C(C)N1CCC(c2c[nH]c3ccc(OC)cc23)CC1 (centres undefined) | 61.5% |
| CS(=O)(=O)NCc1cnc2n1CCN(Cc1ccccn1)CC2 | 41.2% |
| Cc1ccc(C(=O)NC2CC2)c(-n2cnnn2)c1C | 28.6% |
| CO[C@H]1CCN(Cc2c(C)noc2C)[C@@H]2CN(Cc3ccncc3)C[C@H]12 | 12.6% |
| CCc1nnc2n1CCN(Cc1ncc(-c3ccc(F)cc3)o1)C2 | -3.235% |
| COCCN1CCN(Cc2ccc(C(C)=O)cc2)[C@H]2CS(=O)(=O)C[C@H]21 | 32.1% |
| CNCc1cc(F)ccc1Oc1ccc(F)cc1F | -13.7% |
| O=C1CSC(c2ccsc2)c2sccc2N1 (centres undefined) | 20.5% |
| O=C1CC[C@H]2[C@H](CCN2C(=O)C2CCCO2)N1Cc1cccnc1 (some centres undefined) | 5.96% |
| Cc1cccc(COc2ccc(C(C)NS(N)(=O)=O)cc2)c1 (centres undefined) | 9.16% |
| CS(=O)(=O)N1C[C@H]2CC[C@@H](C1)N(C(=O)CCn1cnc3ccccc31)C2 | 12.9% |
| CCCc1nc(C)c(C(=O)Nc2cccc(C)n2)s1 | 1.45% |
| CCC(CC)N(C)S(=O)(=O)c1ccc(CCNC(C)=O)s1 | -79.8% |
| CCS(=O)(=O)N1CCC(OC)c2ccccc2N(CC(=O)NC)C(=O)C1 (centres undefined) | 43.4% |
| COc1cc(N2C[C@@H]3COC[C@]3(COCc3ccncc3)C2)ncn1 | 34.6% |
| CC(CNC(=O)c1ccc(=O)[nH]n1)N1CCc2ccccc21 (centres undefined) | 53% |
| Cc1ccnc(NC(=O)c2cnc(C3CCCNC3)cn2)c1 (centres undefined) | 37.35% |
| CN(CC(=O)N1CCOCC(CO)C1)Cc1ccccn1 (centres undefined) | 19.5% |
| O=C(c1ncccn1)N1CCC[C@]2(C[C@@H](OCC3CC3)CO2)C1 | 34.6% |
| CSCC(CCO)NC(=O)c1cccc(C)c1Cl (centres undefined) | 54.1% |
| CNC(=O)C1(C)CCCN(c2cnccn2)C1 (centres undefined) | -26.2% |

| SMILES | INHIBITION |
| --- | --- |
| COc1ccc(C2=CCN(C(=O)CN(C)Cc3ccco3)CC2)cc1 | 46.2% |
| Cc1noc(CN(C)Cc2ccc3c(c2)OCO3)n1 | 19.2% |
| CNC(=O)c1ccccc1NCc1ncnn1C | 20% |
| CC1(C(=O)NC2CCCC2)CN(c2cnccn2)CCO1 (centres undefined) | 12.3% |
| CSc1ccc(CNc2ccccc2CN2CCC(O)CC2)cc1 | -23.1% |
| Nc1nccnc1CC1CCCN(Cc2ccnc3ccccc23)C1 (centres undefined) | 78.7% |
| Cc1nc(C2(O)CCCNCC2)sc1CCOc1ccc(Cl)cc1 (centres undefined) | 73.9% |
| O=C1NCCCc2[nH]c(C3CCN(C(=O)C4CC4)CC3)nc21 | 10.4% |
| O=C(Cc1cccs1)N1C[C@H]2CN(CC3CCCO3)CC[C@H]2C1 (some centres undefined) | 30.3% |
| CNc1ncc(CN(C)c2nc(C)c3ccc(S(C)(=O)=O)cc3n2)cn1 | -9.54% |
| O=C1[C@@H]2CN(C3CCOCC3)C[C@H]2CCN1CC1CC1 | 3.81% |
| Cc1nonc1CN(C)c1nc(-c2ccco2)nc2c1CCN(C)CC2 | 75.4% |
| COCCN1CCc2cc(C(=O)N(C)C)c(NC(C)C)nc2CC1 | 18.1% |
| Cc1noc(C)c1CN1CCc2cnn(C)c2C1COCC1CC1 (centres undefined) | 23.3% |
| Cc1nc(C2CCCN(S(C)(=O)=O)C2)sc1Br (centres undefined) | -7.66% |
| Fc1cnc(N2CCc3nnc(COc4ccccn4)n3CC2)nc1 | -58.7% |
| COCc1ccc(C(=O)N2CCC(Oc3ccccc3OC)CC2)s1 | -3.83% |
| CC(C)Oc1ncnc2c1CCN(Cc1ccoc1)CC2 | 8.85% |
| CNS(=O)(=O)c1cccc(CNc2ccc(C#N)cn2)c1 | -14.9% |
| CCc1cccc(N2CCC(NC(=O)c3cc[nH]n3)CC2)c1 | 77.3% |
| Cc1ccc(CNCc2cccc3cn[nH]c23)c(OC2CCOC2)c1 (centres undefined) | 66% |
